Compound activity: PubChem BioAssay, Broad Institute
aSyn UTR act: Activators via SNCA 5'UTR binding, MLPCN. alpha-synuclein 5'UTR reporter, activators screen. 300,000 tested, 7.1% active. activity score, % (tested at 7.5 µM), hits read low. AID 1814; in the data active = activity score below about -60%
* = called active by the depositor. Only a sample is shown.

SMILES	aSyn UTR act
Cc1ccccc1/C=C/c1nc2ccccc2c(=O)[nH]1	-324*
Cc1cc(C)c(NC(=O)CC(=O)c2ccccc2)c(Cl)c1	-93*
CC(=O)Oc1ccc(/C=C2/Oc3ccccc3C2=O)cc1	-75*
O=C1CC(c2ccccc2F)c2cc3c(cc2N1)CCC3 (stereo not given)	65
COc1ccc(OCC(=O)C2CC2)c(C#N)c1	-78*
O=C(CSc1cn(Cc2ccccc2)c2ccccc12)N1CCOCC1	-129*
CC(=O)c1sc(N/N=C\c2ccc(Br)cc2)nc1C	-79*
CC1CCN(C(=S)NCCc2ccccc2)CC1	-138*
COc1cccc(-c2cc(C(=O)NCCCn3ccnc3)c3ccccc3n2)c1	-70*
N#CC(C#N)=C(Nc1ccc(F)cc1)SCc1cccc(Br)c1	48
O=C(/C=C/c1ccccc1Cl)NCc1ccco1	-120*
Cc1cc(C)nc(NC(=S)Nc2ccc(F)cc2F)c1	-62*
O=Cc1c(-c2ccccc2)cc2oc3ccccc3cc1-2	-119*
CC(C)(O)C(=O)N=Nc1c(O)[nH]c2ccccc12	-96*
CCn1c(SCC(=O)N=Nc2c(O)[nH]c3ccccc23)nc2ccccc21	-79*
COc1ccc(NC(=O)c2ccc([N+](=O)[O-])s2)c([N+](=O)[O-])c1	-92*
CCOc1ccc(NC(=O)/C=C/c2ccccc2)c([N+](=O)[O-])c1	-147*
Cn1cccc1-c1nc2ccc(NC(=O)c3ccccc3)cc2[nH]1	-124*
Cc1ccc(-c2csc(=S)[nH]2)cc1	-113*
O=C(Nc1nc2c(s1)CCc1ccccc1-2)c1cccs1	-110*
Cc1cccc(OCC(=O)NC(C)C(=O)N/N=C/c2c(OCc3ccccc3)ccc3ccccc23)c1 (stereo not given)	-138*
CCN=c1scc(-c2ccco2)n1/N=C/c1ccc(OC)c(O)c1	-228*
Cc1ccc(-c2csc(CC(N)=O)n2)cc1	-76*
CC(=O)c1c(C)[nH]c(C(=O)Nc2cc(C)cc(C)c2)c1C	-78*
c1ccc(CNc2ncnc3c2oc2ccccc23)nc1	-171*
SMILES	aSyn UTR act
COc1ccc(/C=C2\CCC(C3CCCC3)C2=O)cc1 (stereo not given)	-179*
COC(=O)c1ccc(N2CCCCC2)c(N)c1	-92*
Cc1ccc(Cn2ncn(-c3ccccc3)c2=O)cc1	-74*
COc1ccc2c(=O)c3c(=O)n(-c4ccccc4)c(-c4ccco4)nc3oc2c1	-96*
Cc1ccc2sc(-c3ccc(NC(=O)c4cc(-n5cnnc5)ccc4Cl)cc3)nc2c1	-153*
CC(C)(C)c1ccc(OCc2ccc(C(=O)N3CCOCC3)o2)cc1	-119*
CCOc1ccc(-c2nnc(NC(=O)c3ccc(OCC(C)C)c(OC)c3)o2)cc1	58
CC(=O)Oc1ccc(-c2csc(Nc3cccc(C)n3)n2)cc1	-250*
O=C(OCCOc1ccccc1)c1n[nH]c2ccccc12	-168*
CN1CCN(c2nc(-c3ccc(Br)cc3)nnc2-c2ccccc2)CC1	-123*
Cc1nc(NC(=O)Nc2ccc(Cl)cc2)sc1C	-164*
Cc1ccsc1/C=N/Nc1ccc(F)cc1F	-176*
COc1ccc(/C=N/Nc2nccnc2Cl)c(OC)c1	-111*
CCOC(=O)c1c(C)[nH]c(C(=O)Nc2ccc(C)c(Cl)c2)c1C	-108*
COc1ccc(C2=Nn3c(nnc3-c3ccccc3)SC2)cc1OC	59
CCc1cccc(NC(=O)c2ccc(Br)o2)c1	-116*
Cc1ccccc1-c1nnc(SCC(=O)N2CCCC2)o1	-135*
COc1cccc(-c2cn3nc4c(nc3n2)CCCC4)c1	104
O=C(NC(=S)Nc1cccnc1Cl)c1ccc(F)cc1	-124*
COc1cccc(NC(=O)C(=O)NCC2CCCN2S(=O)(=O)c2ccccc2)c1 (stereo not given)	-216*
O=C(/C=C/c1ccc(Cl)cc1Cl)Nc1cccc(S(=O)(=O)NC2=NCCCCC2)c1	-67*
Cc1ccc(-n2cc(CN3CCC(CO)(Cc4ccccc4)CC3)cn2)cc1	-108*
COc1cc(O)c(C(=O)/C=C/c2ccccc2)c(OC)c1	-163*
O=C(Nc1nc2cc3c(cc2s1)OCCO3)c1ccco1	66
CCOc1cccc(/C=N/NC(=S)Nc2cc(S(=O)(=O)N3CCOCC3)ccc2N2CCOCC2)c1O	81
SMILES	aSyn UTR act
Cc1ccc(C)c(NC(=O)COC(=O)c2cccc3c2C(=O)c2ccccc2C3=O)c1	55
Cc1ccc(CNC(=O)c2ccc([N+](=O)[O-])o2)cc1	-70*
NCCOc1ccc(C2CCCCC2)cc1	71
C=CCn1c(C)cc(C(=O)COC(=O)[C@@H](NC(=O)c2ccccc2Cl)C(C)C)c1C	-70*
O=C(c1ccc2oc(CCc3ccccc3)nc2c1)N1CC[C@H](O)C1	-134*
O=C(Nn1c(SCc2cccc([N+](=O)[O-])c2)nc2ccccc2c1=O)c1ccccc1	-145*
O=C(NC(=S)Nc1ccc2c(c1)OCCO2)c1ccco1	-114*
Cn1c(CN2CCCC2)nc2cc(NC(=O)c3cccs3)ccc21	-76*
COc1ccc(OCCCn2cc(/C=C3/C(=N)N4C=C(C)SC4=NC3=O)c3ccccc32)cc1	-70*
O=C(CCCc1ccccc1)N1CCc2ccccc21	-117*
COCC(=O)Nc1nc(-c2ccc([N+](=O)[O-])cc2)cs1	-70*
CC(C)C(NC(=O)C1CCCCC1)C(=O)Nc1ccc2c(c1)OCCO2 (stereo not given)	-66*
COc1cccc(OCc2nc3ccccc3[nH]2)c1	-137*
CC1Sc2n(c3ccccc3[n+]2C)N=C1c1ccccc1 (stereo not given)	-63*
COc1ccc(S(=O)(=O)/N=C2\C=C(Nc3ccc(O)cc3)C(=O)c3ccccc32)cc1	100
CN(C)C(/C=C/Nc1ccc(F)cc1)=C(C#N)C#N	-63*
COc1ccc(-n2nc3cc(C)c(NC(=O)c4cccnc4)cc3n2)cc1	-83*
Cc1ccc2nc(-c3ccc(SCC(=O)Nc4nnc(C)s4)nc3)[nH]c2c1	-94*
C/C(CC(=O)Nc1ccc(Cl)cc1C(F)(F)F)=N\NC(=O)c1cccs1	-106*
Cc1ccc(C(=O)Nc2ccc3c(c2)CCC3)o1	-134*
CN(C)C(=O)c1ccc(-c2cc(C(F)(F)F)nn2C)s1	-152*
COc1cc(/C=C/c2ccc3cccc(O)c3n2)cc(Cl)c1OC	-88*
CCc1nnc(NC(=O)C23CC4CC(CC(C4)C2)C3)s1	-253*
Cc1ccc(CNc2ccc3c(c2)ncn3C)cc1	-170*
COc1ccc(-c2cc(-c3ccccc3O)[nH]n2)cc1OC	-154*
SMILES	aSyn UTR act
COc1cccc(OCc2cc(C(=O)NCc3ccc4c(c3)OCO4)no2)c1	-71*
Cc1nc2c(sc3nc4c(cc32)COC(C)(C)C4)c(=O)n1CC(=O)NCc1ccco1	-69*
N#Cc1cc2c(nc1SCC(=O)Nc1sc3c(c1C#N)CCC3)CCCCC2	-122*
CSc1nnc(NC(=O)C23CC4CC(CC(C4)C2)C3)s1	-128*
O=C(NCc1ccc(Cl)cc1)c1cnn2ccccc12	-142*
Cc1ccc(C(=O)O/N=C(\N)c2ccccn2)cc1	65
O=C(Nc1ccccc1)c1ccc(OC(=O)c2cc3ccccc3o2)cc1	-84*
COc1ccc(C)c2sc(NC(=O)C3=COCCO3)nc12	-77*
CN(C)S(=O)(=O)c1ccc(C(=O)NCCOc2ccc(F)cc2)cc1	-99*
COc1ccc(OC)c2sc(N(CCCN(C)C)C(=O)c3ccc(S(=O)(=O)N4CCc5ccccc5C4)cc3)nc12	100
Cc1cc(C)c2c(N)c(C(=O)Nc3ccccc3F)sc2n1	-157*
CC(C)(C)S(=O)(=O)c1cnc2c(-c3ccc(Cl)cc3)cnn2c1N	-78*
